Binding signal data for 1 sequence are collected here from article PMC7862700, “An all-to-all approach to the identification of sequence-specific readers for epigenetic DNA modifications on cytosine”.

Holding throughout (assay): DAPPL (digital affinity profiling via proximity ligation, sequencing); 10 mM Tris-HCl pH 7.5, 50 mM NaCl, 1 mM DTT, 4% glycerol, room temperature, 30 min; GST-TFs on glutathione beads, 16-mer random dsDNA library, 0.1% formaldehyde crosslink after washing; high values mean tight binding
One assay addresses T1, FEV (Homo sapiens, UniProt Q99581 1-238).
T1 sequence: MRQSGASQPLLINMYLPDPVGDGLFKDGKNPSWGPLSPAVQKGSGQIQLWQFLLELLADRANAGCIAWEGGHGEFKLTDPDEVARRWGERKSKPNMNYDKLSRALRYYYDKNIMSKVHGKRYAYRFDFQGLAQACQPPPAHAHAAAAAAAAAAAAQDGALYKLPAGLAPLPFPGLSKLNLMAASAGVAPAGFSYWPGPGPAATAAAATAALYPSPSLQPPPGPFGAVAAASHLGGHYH
The settings on record: protein: recombinant; tags: N-terminal GST; dsDNA, one strand shown. Put shortly: (§1)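 Each value of binding signal is a hexamer's read frequency for a factor divided by the same hexamer's frequency in the tag-only sample. Barcoded, bead-captured GST fusions of human transcription factors made in yeast were pooled with that sample and incubated with 200 nmole of a random double-stranded 16-mer DNA library in Tris/NaCl/DTT/glycerol buffer at room temperature for 30 min. Washing, 0.1% formaldehyde crosslinking, proximity ligation, PCR and Illumina NextSeq500 sequencing followed.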

The next assay has as its target ETV5 (Homo sapiens, UniProt P41161 1-510). The settings on record: protein: recombinant; tags: N-terminal GST; dsDNA, one strand shown. The essentials: as §1
The target of another assay is HSF1 (Homo sapiens, UniProt Q00613 1-529). The following applies: protein: recombinant; tags: N-terminal GST; chain copies: 3; dsDNA, one strand shown. The essentials: as §1
Another assay concerns the target T2, SPIC (Homo sapiens, UniProt Q8N5J4 1-248).
T2 sequence: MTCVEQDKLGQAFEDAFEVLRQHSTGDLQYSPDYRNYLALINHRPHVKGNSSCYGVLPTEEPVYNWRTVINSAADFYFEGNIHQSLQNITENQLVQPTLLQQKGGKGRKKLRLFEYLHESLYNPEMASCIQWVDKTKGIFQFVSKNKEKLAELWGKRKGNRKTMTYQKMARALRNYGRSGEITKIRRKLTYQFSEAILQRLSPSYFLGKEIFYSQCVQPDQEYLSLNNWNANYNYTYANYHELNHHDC
The settings on record: protein: recombinant; tags: N-terminal GST; dsDNA, one strand shown. Put shortly:
as §1

A further assay addresses ELF4 (Homo sapiens, UniProt Q99607 1-663). The settings on record: protein: recombinant; tags: N-terminal GST; dsDNA, one strand shown. Put shortly: as §1
Another assay has as its target T3, ELK4 (Homo sapiens, UniProt P28324-2 1-405).
T3 sequence: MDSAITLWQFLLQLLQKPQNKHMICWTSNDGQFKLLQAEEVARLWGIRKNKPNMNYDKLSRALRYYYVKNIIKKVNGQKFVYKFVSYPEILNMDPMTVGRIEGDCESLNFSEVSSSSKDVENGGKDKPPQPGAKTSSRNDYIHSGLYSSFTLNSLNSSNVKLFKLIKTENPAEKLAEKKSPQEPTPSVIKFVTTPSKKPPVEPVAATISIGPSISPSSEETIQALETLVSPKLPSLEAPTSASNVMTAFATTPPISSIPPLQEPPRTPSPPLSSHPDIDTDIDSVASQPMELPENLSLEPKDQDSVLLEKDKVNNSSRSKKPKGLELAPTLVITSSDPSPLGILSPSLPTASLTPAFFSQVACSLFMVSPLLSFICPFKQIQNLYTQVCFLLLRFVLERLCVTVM
The settings on record: protein: recombinant; tags: N-terminal GST; dsDNA, one strand shown. Put shortly:
as §1

For a further assay, the target named is T4, ETV2 (Homo sapiens, UniProt O00321 1-342).
T4 sequence: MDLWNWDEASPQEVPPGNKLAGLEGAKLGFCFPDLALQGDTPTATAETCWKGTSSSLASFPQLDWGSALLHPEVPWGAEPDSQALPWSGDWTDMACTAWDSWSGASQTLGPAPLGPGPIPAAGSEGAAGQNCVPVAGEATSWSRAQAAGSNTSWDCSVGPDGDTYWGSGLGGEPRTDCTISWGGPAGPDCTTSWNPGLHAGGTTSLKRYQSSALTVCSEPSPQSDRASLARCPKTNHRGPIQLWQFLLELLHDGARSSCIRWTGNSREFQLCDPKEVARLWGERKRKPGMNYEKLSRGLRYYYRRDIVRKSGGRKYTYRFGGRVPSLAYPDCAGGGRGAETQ
The following applies: protein: recombinant; tags: N-terminal GST; dsDNA, one strand shown. Put shortly: as §1

For a further assay, the target named is T5, ELF3 (Homo sapiens, UniProt P78545 1-371).
T5 sequence: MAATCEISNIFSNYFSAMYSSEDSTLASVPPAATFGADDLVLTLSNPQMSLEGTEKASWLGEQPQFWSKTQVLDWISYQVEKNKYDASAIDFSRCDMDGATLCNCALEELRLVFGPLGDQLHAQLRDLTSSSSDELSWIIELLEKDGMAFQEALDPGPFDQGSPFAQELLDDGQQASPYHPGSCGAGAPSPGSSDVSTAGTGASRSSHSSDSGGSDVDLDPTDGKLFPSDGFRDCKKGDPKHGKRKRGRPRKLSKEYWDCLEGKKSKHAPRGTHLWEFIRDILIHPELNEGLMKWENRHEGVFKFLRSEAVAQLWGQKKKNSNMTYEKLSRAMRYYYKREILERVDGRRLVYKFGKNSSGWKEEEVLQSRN
The following applies: protein: recombinant; tags: N-terminal GST; dsDNA, one strand shown. The essentials:
as §1

Another assay concerns the target CRX (Homo sapiens, UniProt O43186 1-299). The settings on record: protein: recombinant; tags: N-terminal GST; dsDNA, one strand shown. Put shortly:
as §1

In a further assay the target is ETV1 (Homo sapiens, UniProt P50549 1-477). The following applies: protein: recombinant; tags: N-terminal GST; dsDNA, one strand shown. Put shortly: as §1
The target of another assay is T6, ERF (Homo sapiens, UniProt P50548 1-548).
T6 sequence: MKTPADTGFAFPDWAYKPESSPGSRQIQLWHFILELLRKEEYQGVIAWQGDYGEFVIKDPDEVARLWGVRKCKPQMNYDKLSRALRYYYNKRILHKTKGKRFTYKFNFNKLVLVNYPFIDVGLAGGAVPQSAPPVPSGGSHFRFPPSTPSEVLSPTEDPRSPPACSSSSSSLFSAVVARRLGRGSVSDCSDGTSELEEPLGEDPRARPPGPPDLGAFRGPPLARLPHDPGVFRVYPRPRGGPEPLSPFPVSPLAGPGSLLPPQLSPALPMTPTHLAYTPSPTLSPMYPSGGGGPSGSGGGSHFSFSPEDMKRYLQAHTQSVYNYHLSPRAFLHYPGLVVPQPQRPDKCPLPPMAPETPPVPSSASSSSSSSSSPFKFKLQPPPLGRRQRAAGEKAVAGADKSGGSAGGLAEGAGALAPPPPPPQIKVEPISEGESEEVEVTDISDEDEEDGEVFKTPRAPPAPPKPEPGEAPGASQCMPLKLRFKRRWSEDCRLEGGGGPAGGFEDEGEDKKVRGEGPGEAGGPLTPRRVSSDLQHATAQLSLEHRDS
The settings on record: protein: recombinant; tags: N-terminal GST; dsDNA, one strand shown. Put shortly:
as §1

The target in the next assay is T7, ETV3L (Homo sapiens, UniProt Q6ZN32 1-361).
T7 sequence: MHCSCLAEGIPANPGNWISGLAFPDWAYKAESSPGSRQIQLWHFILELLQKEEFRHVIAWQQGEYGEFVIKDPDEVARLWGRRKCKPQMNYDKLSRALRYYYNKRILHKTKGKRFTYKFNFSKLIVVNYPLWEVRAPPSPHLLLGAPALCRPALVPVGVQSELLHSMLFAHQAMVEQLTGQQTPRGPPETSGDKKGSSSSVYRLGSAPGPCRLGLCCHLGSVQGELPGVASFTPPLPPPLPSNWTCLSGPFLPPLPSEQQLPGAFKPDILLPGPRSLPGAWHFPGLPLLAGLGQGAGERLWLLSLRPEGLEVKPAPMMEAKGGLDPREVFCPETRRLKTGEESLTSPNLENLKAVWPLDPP
The following applies: protein: recombinant; tags: N-terminal GST; dsDNA, one strand shown. The essentials:
as §1

A further assay addresses T8, ETS2 (Homo sapiens, UniProt P15036 1-469).
T8 sequence: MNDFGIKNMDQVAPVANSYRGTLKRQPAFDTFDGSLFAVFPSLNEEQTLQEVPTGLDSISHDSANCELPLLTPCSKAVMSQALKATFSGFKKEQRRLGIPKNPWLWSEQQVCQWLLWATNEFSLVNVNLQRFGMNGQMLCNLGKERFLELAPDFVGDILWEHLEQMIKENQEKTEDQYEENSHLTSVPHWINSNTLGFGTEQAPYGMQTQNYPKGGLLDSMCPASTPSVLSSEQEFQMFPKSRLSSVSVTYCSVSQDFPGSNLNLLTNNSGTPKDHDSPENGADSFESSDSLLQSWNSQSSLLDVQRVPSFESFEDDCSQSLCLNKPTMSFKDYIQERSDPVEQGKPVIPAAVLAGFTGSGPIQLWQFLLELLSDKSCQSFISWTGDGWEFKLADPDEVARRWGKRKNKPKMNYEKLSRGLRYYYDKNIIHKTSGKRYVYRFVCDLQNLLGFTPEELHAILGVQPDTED
The following applies: protein: recombinant; tags: N-terminal GST; dsDNA, one strand shown. The essentials: as §1

The next assay has as its target T9, SPDEF (Homo sapiens, UniProt O95238 1-335).
T9 sequence: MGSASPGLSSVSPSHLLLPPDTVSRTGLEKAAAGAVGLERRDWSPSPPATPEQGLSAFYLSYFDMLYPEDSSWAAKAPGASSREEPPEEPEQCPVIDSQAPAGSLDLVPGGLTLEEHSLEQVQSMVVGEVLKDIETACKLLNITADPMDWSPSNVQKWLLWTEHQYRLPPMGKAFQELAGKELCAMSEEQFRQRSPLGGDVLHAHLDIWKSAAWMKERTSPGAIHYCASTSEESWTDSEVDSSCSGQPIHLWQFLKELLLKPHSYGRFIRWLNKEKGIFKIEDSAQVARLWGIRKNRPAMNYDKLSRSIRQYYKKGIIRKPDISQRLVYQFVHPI
The following applies: protein: recombinant; tags: N-terminal GST; dsDNA, one strand shown. The essentials: as §1

The target of the next assay is T10, ETV7 (Homo sapiens, UniProt Q9Y603 1-341).
T10 sequence: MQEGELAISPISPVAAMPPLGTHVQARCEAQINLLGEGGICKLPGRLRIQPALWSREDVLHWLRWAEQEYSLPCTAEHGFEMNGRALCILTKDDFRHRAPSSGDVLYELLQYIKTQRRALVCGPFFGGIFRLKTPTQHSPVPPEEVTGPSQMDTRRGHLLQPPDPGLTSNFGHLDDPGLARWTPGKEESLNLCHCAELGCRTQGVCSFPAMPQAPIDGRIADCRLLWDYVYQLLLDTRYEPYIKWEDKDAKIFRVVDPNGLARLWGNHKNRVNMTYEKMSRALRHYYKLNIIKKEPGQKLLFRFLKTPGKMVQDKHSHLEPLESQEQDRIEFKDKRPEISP
The settings on record: protein: recombinant; tags: N-terminal GST; dsDNA, one strand shown. The essentials: as §1

A further assay has as its target T11, ELF5 (Homo sapiens, UniProt Q9UKW6-2 1-255).
T11 sequence: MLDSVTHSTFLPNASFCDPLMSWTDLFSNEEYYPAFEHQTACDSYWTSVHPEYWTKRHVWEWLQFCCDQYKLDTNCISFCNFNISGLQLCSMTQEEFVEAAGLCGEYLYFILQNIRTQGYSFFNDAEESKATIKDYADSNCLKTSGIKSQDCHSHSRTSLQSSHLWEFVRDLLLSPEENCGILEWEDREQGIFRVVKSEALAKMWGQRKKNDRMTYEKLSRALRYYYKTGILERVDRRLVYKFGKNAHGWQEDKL
The following applies: protein: recombinant; tags: N-terminal GST; dsDNA, one strand shown. The essentials:
as §1

In another assay the target is T12, ETV3 (Homo sapiens, UniProt P41162-2 1-143).
T12 sequence: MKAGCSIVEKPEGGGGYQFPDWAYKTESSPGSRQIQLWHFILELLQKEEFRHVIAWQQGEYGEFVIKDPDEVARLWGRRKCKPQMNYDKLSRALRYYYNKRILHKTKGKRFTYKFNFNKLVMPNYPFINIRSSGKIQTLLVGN
The following applies: protein: recombinant; tags: N-terminal GST; dsDNA, one strand shown. Put shortly: as §1

For a further assay, the target named is ETV6 (Homo sapiens, UniProt P41212 1-452). The following applies: protein: recombinant; tags: N-terminal GST; dsDNA, one strand shown. The essentials: as §1
ETV6, sequence (P41212 whole entry): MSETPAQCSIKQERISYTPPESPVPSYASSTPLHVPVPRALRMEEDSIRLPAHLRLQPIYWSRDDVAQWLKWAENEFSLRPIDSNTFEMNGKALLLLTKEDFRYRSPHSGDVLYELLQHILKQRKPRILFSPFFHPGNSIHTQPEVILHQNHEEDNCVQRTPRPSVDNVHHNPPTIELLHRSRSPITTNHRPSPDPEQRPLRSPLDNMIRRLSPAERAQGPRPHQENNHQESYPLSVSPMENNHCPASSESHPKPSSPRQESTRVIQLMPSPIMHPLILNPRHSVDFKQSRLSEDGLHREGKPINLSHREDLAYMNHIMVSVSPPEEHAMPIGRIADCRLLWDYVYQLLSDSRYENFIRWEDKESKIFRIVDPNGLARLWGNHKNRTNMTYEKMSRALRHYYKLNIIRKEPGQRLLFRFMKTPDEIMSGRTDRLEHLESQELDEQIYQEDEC

CRX, sequence (O43186 whole entry): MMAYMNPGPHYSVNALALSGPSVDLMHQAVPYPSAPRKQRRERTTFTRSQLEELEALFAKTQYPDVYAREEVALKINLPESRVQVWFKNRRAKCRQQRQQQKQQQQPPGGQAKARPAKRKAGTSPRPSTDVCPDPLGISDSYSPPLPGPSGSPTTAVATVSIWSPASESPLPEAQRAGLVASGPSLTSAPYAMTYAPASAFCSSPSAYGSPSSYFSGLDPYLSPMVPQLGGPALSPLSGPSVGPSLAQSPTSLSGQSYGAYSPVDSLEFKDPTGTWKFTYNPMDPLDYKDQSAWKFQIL
ETV1, sequence (P50549 whole entry): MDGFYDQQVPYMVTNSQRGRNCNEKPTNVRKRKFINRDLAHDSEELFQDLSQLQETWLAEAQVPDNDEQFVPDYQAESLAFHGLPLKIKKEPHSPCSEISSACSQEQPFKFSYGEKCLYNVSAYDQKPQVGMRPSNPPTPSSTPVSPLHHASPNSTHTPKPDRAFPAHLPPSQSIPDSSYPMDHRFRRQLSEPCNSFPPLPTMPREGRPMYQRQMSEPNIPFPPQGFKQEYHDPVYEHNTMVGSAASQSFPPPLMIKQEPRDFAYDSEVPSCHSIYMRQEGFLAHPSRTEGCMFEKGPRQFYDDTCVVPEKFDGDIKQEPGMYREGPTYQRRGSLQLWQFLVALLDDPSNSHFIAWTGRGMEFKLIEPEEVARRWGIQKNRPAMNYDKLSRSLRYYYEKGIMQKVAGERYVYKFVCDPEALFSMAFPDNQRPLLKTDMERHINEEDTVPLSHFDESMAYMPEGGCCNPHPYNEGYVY
ELF4, sequence (Q99607 whole entry): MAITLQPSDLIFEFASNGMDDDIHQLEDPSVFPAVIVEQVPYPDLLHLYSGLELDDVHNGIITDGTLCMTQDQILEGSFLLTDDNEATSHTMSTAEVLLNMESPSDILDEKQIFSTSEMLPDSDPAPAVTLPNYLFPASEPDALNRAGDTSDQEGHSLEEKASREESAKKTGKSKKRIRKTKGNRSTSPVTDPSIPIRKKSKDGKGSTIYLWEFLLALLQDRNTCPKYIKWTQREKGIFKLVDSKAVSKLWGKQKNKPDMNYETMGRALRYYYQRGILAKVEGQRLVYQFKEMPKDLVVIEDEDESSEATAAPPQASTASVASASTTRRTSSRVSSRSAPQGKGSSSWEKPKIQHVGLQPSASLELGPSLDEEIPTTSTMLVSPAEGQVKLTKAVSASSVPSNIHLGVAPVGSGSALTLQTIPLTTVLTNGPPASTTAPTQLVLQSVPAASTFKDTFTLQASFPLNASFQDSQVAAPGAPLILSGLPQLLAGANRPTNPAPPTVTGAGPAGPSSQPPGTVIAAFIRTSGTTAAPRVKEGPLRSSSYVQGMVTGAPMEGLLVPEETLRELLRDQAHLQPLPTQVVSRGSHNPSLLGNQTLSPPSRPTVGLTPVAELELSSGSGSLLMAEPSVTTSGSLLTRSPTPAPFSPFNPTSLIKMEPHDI
ETV5, sequence (P41161 whole entry): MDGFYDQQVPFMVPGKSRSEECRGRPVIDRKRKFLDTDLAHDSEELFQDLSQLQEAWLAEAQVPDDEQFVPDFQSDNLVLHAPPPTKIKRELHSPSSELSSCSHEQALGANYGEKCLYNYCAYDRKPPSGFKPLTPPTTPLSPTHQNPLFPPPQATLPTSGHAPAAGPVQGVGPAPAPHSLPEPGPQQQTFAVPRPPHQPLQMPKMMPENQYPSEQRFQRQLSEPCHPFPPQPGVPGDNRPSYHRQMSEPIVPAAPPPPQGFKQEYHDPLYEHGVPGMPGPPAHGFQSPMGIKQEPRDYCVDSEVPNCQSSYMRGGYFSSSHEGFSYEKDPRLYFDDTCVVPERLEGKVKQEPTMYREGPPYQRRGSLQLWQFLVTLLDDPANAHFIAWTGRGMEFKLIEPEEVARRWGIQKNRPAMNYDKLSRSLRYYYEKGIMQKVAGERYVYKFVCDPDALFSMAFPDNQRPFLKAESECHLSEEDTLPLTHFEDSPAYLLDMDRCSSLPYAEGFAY
HSF1, sequence (Q00613 whole entry): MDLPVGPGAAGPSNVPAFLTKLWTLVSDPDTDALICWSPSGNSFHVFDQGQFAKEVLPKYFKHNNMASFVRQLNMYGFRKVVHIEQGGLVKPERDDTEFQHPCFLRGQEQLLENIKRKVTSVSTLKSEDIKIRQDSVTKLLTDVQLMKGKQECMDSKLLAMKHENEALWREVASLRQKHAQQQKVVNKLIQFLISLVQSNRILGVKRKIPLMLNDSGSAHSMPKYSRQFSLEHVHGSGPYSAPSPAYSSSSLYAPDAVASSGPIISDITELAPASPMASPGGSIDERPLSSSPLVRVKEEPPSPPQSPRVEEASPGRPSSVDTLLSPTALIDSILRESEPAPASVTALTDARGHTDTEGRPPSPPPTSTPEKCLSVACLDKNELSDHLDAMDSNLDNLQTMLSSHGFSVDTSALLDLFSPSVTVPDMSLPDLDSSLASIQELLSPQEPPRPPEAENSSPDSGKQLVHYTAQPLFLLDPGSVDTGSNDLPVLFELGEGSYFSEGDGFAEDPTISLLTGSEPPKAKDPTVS

Take TATTCA: the binding signal in the assay with FEV was 1.28 fold enrichment (6-mer frequency, TF over GST control); in the assay with ETV5, 1.33 fold enrichment (6-mer frequency, TF over GST control); in the assay with HSF1 it was 1.32 fold enrichment (6-mer frequency, TF over GST control); with SPIC it was 1.47 fold enrichment (6-mer frequency, TF over GST control); with ELF4, 1.29 fold enrichment (6-mer frequency, TF over GST control); in the assay with ELK4, 1.33 fold enrichment (6-mer frequency, TF over GST control). Further, the binding signal with ETV2 is 1.35 fold enrichment (6-mer frequency, TF over GST control); with ELF3, 1.31 fold enrichment (6-mer frequency, TF over GST control); with CRX, 1.42 fold enrichment (6-mer frequency, TF over GST control); with ETV1, 1.28 fold enrichment (6-mer frequency, TF over GST control); in the assay with ERF, 1.36 fold enrichment (6-mer frequency, TF over GST control); in the assay with ETV3L, 1.43 fold enrichment (6-mer frequency, TF over GST control). Moreover, the binding signal with ETS2 was 1.34 fold enrichment (6-mer frequency, TF over GST control); in the assay with SPDEF it was 1.28 fold enrichment (6-mer frequency, TF over GST control); with ETV7, 1.23 fold enrichment (6-mer frequency, TF over GST control); in the assay with ELF5, 1.24 fold enrichment (6-mer frequency, TF over GST control); with ETV3, 1.23 fold enrichment (6-mer frequency, TF over GST control); in the assay with ETV6, 1.3 fold enrichment (6-mer frequency, TF over GST control).
